This is a sample that favours compounds with a hit; in the whole collection about 1.1% have one here.
OPRM1-OPRD1 inv – inverse agonist of human OPRM1-OPRD1 heterodimerization; P35372+P41143; cell-based MOR-DOR heterodimer luminescence, inverse agonism; inhibition, % at 9.3 µM; 340,000 compounds, 0.21% hits; in the data active = inhibition above about 22%, passing the limit was not always enough;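 note: 0% = cells with DMSO and 100% = wells without cells with DMSO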
MOR-DOR ag – agonists of human mu-delta opioid receptor heterodimerization; P35372+P41143; cells, OPRM1-OPRD1 heterodimerization, luminescence; activation, % at 9.3 µM; 340,000 compounds, 0.3% hits; AID 504326; in the data active = activation above about 18%;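 note: 0% = vehicle-treated cells and 100% = reference agonist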
HTR5A ag ctr – activates human HTR5A in OPRM1-OPRD1 agonist counter-screen; P47898; HTR5A agonist assay, luminescence, cell-based; 340,000 compounds, 0.61% hits; activation, % at 9.3 µM; in the data active = activation mostly above about 9.5%, no sharp cut-off; inactive = mostly below about 7.6%;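 note: 0% = cells with vehicle only and 100% = reference agonist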
Target sequence (P47898 whole entry, looked up): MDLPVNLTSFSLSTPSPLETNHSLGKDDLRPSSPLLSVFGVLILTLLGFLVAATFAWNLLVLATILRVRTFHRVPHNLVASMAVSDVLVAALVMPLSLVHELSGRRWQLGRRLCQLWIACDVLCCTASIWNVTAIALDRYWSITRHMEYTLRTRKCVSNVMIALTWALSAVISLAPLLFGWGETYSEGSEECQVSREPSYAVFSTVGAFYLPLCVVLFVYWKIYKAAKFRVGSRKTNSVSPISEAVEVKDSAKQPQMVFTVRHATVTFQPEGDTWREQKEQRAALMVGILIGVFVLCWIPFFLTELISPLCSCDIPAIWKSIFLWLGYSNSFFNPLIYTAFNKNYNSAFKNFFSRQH
HTR5A inv ctr – HTR5A inverse agonism, opioid heterodimer counter-screen. HTR5A cell line, luminescence. inhibition, % at 9.3 µM. 340,000 compounds, 0.083% hits; in the data active = inhibition mostly above about 23%, no sharp cut-off; inactive = mostly below about 18%;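 note: 0% = cells with DMSO and 100% = no-cell wells with DMSO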
Starred values were filed as active, the others as inactive.

SMILES	OPRM1-OPRD1 inv	MOR-DOR ag	HTR5A ag ctr	HTR5A inv ctr
CCCCCOC(=O)Cn1c(=O)oc2ccccc21	-10	2	-5	10
Cc1ccsc1C(=O)OCC(=O)Nc1cccc(S(=O)(=O)NC2=NCCCCC2)c1	-4	1	4	-10
CCCCOc1ccc(CSCCNC(=S)Nc2ccccc2)cc1	-12	2	14*	-13
CCC(C)Sc1ccc(-c2nc3ccc(C)cn3c2NCc2ccccc2)cc1OC (stereo not drawn)	-46	8	11*	-33
CCCCCCC[C@@H](C/C=C/CCC(=O)N(C)C/C(=C/Cl)C/C(=C\C(=O)N1C[C@H](O)CC1=O)OC)OC	0	0	4	-13
CC1CCc2c(sc3nc(C(C)(C)C)nc(N4CCN(C(=O)CCl)CC4)c23)C1 (stereo not drawn)	-354	72*	46*	-171
COc1ccccc1-n1c(=S)[nH]c2c(sc(=S)n2-c2ccccc2)c1=O	-1	0	-3	6
COc1ccc2nc(C)cc(N/N=C/c3ccccc3)c2c1	-83	21*	-2	-4
COc1ccc(C(=O)/C=C/C(=O)N(CC(=O)NC2CCCCC2)CC2CCCO2)c(O)c1 (stereo not drawn)	33*	-6	2	-5
O=C(NC1CCCCCC1)c1cc(S(=O)(=O)N2CCOCC2)ccc1N1CCCCC1	7	-1	2	-7
OCCN=C1CCCc2c1[nH]c1ccc(Cl)cc21	-15	3	13*	-7
C=CCn1c(SCC(=O)NCC2CCCO2)nc2c([nH]c3ccccc32)c1=O (stereo not drawn)	14	-3	-1	15
CC12CCC(C(=O)N(CSC(=S)N/N=C\c3ccccc3)C1=O)C2(C)C (stereo not drawn)	-4	1	10*	-11
O=C(CNc1ccccc1)N/N=C/c1c[nH]c2ccccc12	5	-1	13*	-30
O=C(NC(C(=O)c1ccccc1)N1CCOCC1)c1cccs1 (stereo not drawn)	-7	1	12*	-26
O=C1c2ccccc2C(=O)N1CCCn1c(=O)oc2ccccc21	8	-1	1	1
Cc1ccc(CS(=O)(=O)CCC(=O)NCC2CCCO2)cc1 (stereo not drawn)	5	-1	3	-1
COc1cc2[nH]c3c(=O)n4c(nc3c2cc1OC)SCCC4	1	0	9.9*	-25
CC(C)c1ccc(S(=O)(=O)/N=C2/C=C(Sc3ncn[nH]3)C(=O)c3ccccc32)cc1	-127	25*	3	19
O=C(c1nc2ccccc2s1)N1CCN(c2ccccn2)CC1	5	-1	0	-46
O=C(NNC(=O)c1cccc2ccccc12)c1ccccc1O	13	-2	5	-32
COc1ccc(CCN2C(=O)CC(NC34CC5CC(CC(C5)C3)C4)C2=O)cc1OC (stereo not drawn)	-19	4	7	-18
CCCOC(=O)Nc1nc(-c2ccc(C)cc2)c(C)s1	-8	2	-1	35
O=C(O)CNS(=O)(=O)Cc1ccccc1	11	-2	1	1
CC1=NN(c2ccccc2)C(=O)/C1=C/C=C/C=C/N(C)C	33*	-6	-8	22*
SMILES	OPRM1-OPRD1 inv	MOR-DOR ag	HTR5A ag ctr	HTR5A inv ctr
O=C(CSc1ncnc2c1oc1ccccc12)Nc1cccc(C(F)(F)F)c1	-31	6	6	-17
CS(=O)(=O)c1sc(C#N)c2c1C(=O)CC(c1ccccc1)C2 (stereo not drawn)	35*	-7	-7	14
CCn1c(=O)cc(OCC(=O)NCCc2cccc(C)c2)c2ccccc21	5	-1	12*	-32
COc1ccc(CNc2nc(NCc3ccc(OC)c(OC)c3)n(C(=O)c3cccs3)n2)cc1OC	-8	1	14*	-22
COc1ccc(C2=NN(CN3C(=O)C(=O)c4ccccc43)C(c3ccc(Br)cc3)C2)cc1 (stereo not drawn)	21	-4	-3	-9
COc1ccc(Cc2nnc(SCc3c(C)noc3C)n2C2CCCCC2)cc1OC	-6	1	12*	-59
COC1Cc2ccccc2N(C(=O)N2CCN(CCO)CC2)c2ccccc21 (stereo not drawn)	-13	3	14*	-12
Cc1ccc(S(=O)(=O)CC(=O)N2CCN(c3ccc([N+](=O)[O-])cc3)CC2)cc1	12	-2	2	-8
Cc1ccc(S(=O)(=O)N2CCCC2C(=O)O)s1 (stereo not drawn)	7	-1	5	-5
CS(=O)(=O)N1CCN(c2ccc(NC(=O)c3ccc(-c4ccc(Cl)cc4)o3)cc2)CC1	-55	10	12*	-39
COc1ccc2sc(N(CCCN(C)C)C(=O)c3ccc(S(=O)(=O)N4CCc5ccccc5C4)cc3)nc2c1	-124	23*	14*	-34
Cc1ccc(-n2[nH]c(C)c(C=Nc3ccc4[nH]c(=O)[nH]c4c3)c2=O)cc1	-34	6	1	-3
COc1cccc(-c2nc(CS(=O)(=O)CC(=O)Nc3cc(F)ccc3F)c(C)o2)c1	-2	0	11*	-14
O=C(Nc1ccccc1N1CCCCC1)c1ccc(-c2cccc(Cl)c2)o1	13	-2	-1	4

Source: PubChem (The Scripps Research Institute Molecular Screening Center)
